From PubChem BioAssay (Tox21) come the findings set out here.

A number with no mark means an inactive call. Records with an inconclusive call do not appear. Calls of active or inactive are those of the source. Unless noted, calls come from the whole dose curve.

The target in test [1] is Estrogen receptor beta (Homo sapiens) (UniProt Q92731). In words: qHTS assay to identify small molecule agonists of the estrogen receptor beta (ER-beta) signaling pathway (AID 1259377; active = well fitted activation curve with a large enough effect in the signal ratio in the repeat runs, not every such curve was filed as active; the % refers to the signal ratio; note: potency is the fitted concentration of half-maximal effect). The gist of the method:
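Reporter cells (HEK293T, ER-beta-UAS-bla) receive compounds or DMSO after a 6 hr pre-incubation. They then incubate 16 hr at 37C/5% CO2, and fluorescence from LiveBLAzer B/G substrate is measured after 2 hours at room temperature.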
For orientation: qHTS replaces the single test concentration by a dilution series.

The nature of test [2]: qHTS assay to identify small molecule agonists of the androgen receptor (AR) signaling pathway in the presence of an antagonist - cell viability counter screen (AID 1259379; active = well fitted curve in the direction sought with a large enough effect in the repeat runs; an effect the other way counts as inactive or inconclusive;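 note: MDA-kb2 human breast cancer cells carrying an MMTV luciferase reporter; series mostly up to about 92 µM; nearly all actives have a fitted effect of over 25% in size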). The gist of the method: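 In MDA-kb2 cells (human breast carcinoma, MMTV-luciferase), compounds at 15 concentrations plus 3.0uM nilutamide; 16 hr, 37C, 0% CO2; CellTiter-Fluor fluorescence read for viability.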

The nature of test [3]: qHTS assay to identify small molecule antagonists of the estrogen receptor beta (ER-beta) signaling pathway - cell viability counter screen (AID 1259382; active = well fitted curve in the direction sought with a large enough effect in the repeat runs; an effect the other way counts as inactive or inconclusive; note: series mostly up to about 92 µM; nearly all actives have a fitted effect of over 55% in size). In a few lines:
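Tox21 10K library tested in qHTS format on ER-beta-bla HEK293T cells stimulated with 1nM E2; 16 hr treatment at 37C. Same-well CellTiter-Glo luminescence served as the cell viability measure.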

The target of test [4] is Estrogen receptor (Homo sapiens) (UniProt P03372). Description: qHTS assay to identify small molecule agonists of the estrogen receptor alpha (ER-alpha) signaling pathway in the presence of an antagonist (AID 1259383). For activation: top concentration of the series differs between compounds. Note: nearly all actives have a fitted effect of over 15% in size. Note: potency is the fitted concentration of half-maximal effect. In a few lines:
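In VM7Luc4E2 cells, 4,000 per well, compounds at 15 concentrations were co-incubated 22hr at 37C with 10.0nM final ICI-182,780. Luminescence from the stably transfected 4×ERE-luciferase reporter was recorded 30min after ONE-Glo addition.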

Test [5] can be described thus: qHTS assay to identify small molecule agonists or antagonists of the thyroid stimulating hormone receptor (TSHR) signaling pathway - wild type cell line counter screen (AID 1259384). In a few lines:
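Wild-type HEK293 cells were plated 18 h at 37 C/5% CO2, pin-dosed with compound plus Ro20-1724 medium, held 30 min at room temperature, then given cAMP-d2 and anti-cAMP-cryptate; fluorescence was read after 1 h. Fifteen concentrations, triplicate.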

Test [6] addresses Thyrotropin receptor (Homo sapiens) (UniProt P16473). In words: qHTS assay to identify small molecule antagonists of the thyroid stimulating hormone receptor (TSHR) signaling pathway (AID 1259385). Note: nearly all actives have a fitted effect of over 20% in size. The gist of the method:
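TSHR-HEK293 cells were plated and held 18 h at 37C/5% CO2, then given compound plus Ro20-1724 and stimulated with TSH at 1.5 ng/mL final. After 30 min at room temperature, cAMP was detected with cAMP-d2/anti-cAMP-cryptate (1 h) by fluorescence.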

Test [7] has as its target Estrogen receptor beta (Homo sapiens) (UniProt Q92731). In words: qHTS assay to identify small molecule antagonists of the estrogen receptor beta (ER-beta) signaling pathway (AID 1259378; active = well fitted inhibition curve with a large enough effect in the signal ratio in the repeat runs, not every such curve was filed as active; the % refers to the signal ratio). In a few lines: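 ER-beta-UAS-bla HEK293T (GripTite) cells in 2% charcoal-stripped FBS medium were preincubated 6 hr at 37C, dosed with compound, then stimulated with 1 nM E2 (final) for 16 hr; beta-lactamase reporter read by B/G FRET fluorescence after 2 hr substrate loading.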

A short description of test [8]: qHTS assay to identify small molecule agonists of the estrogen receptor beta (ER-beta) signaling pathway - cell viability counter screen (AID 1259380; active = well fitted curve in the direction sought with a large enough effect in the repeat runs; an effect the other way counts as inactive or inconclusive; note: nearly all actives have a fitted effect of over 30% in size). The gist of the method: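 Viability of ER-beta-UAS-bla HEK293T cells was determined by CellTiter-Glo luminescence following 16 hr treatment with test compounds at 37C.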
In test [9] the target is Androgen receptor (Homo sapiens) (UniProt P10275). In words: qHTS assay to identify small molecule agonists of the androgen receptor (AR) signaling pathway in the presence of an antagonist (AID 1259381). Note: nearly all actives have a fitted effect of over 15% in size. In a few lines: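 Here, 15-concentration compound series were pin-transferred onto MDA-kb2 MMTV-luciferase cells already dosed with nilutamide (3.0uM final). After 16hr at 37C, ONE-Glo was added and luminescence read 30min later at room temperature.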

The nature of test [10]: qHTS assay to identify small molecule antagonists of the sonic hedgehog signaling (Shh) pathway (AID 1259369). Note: nearly all actives have a fitted effect of over 45% in size. The gist of the method: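 Screening used 3T3Gli1-Luc cells at 2,000 per well, compounds delivered in DMSO, and conditioned medium as agonist stimulus; plates incubated 24hr at 37 C and 5% CO2 before a 30min luciferase step.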

Sequence of Estrogen receptor (Homo sapiens) (P03372 whole entry, looked up): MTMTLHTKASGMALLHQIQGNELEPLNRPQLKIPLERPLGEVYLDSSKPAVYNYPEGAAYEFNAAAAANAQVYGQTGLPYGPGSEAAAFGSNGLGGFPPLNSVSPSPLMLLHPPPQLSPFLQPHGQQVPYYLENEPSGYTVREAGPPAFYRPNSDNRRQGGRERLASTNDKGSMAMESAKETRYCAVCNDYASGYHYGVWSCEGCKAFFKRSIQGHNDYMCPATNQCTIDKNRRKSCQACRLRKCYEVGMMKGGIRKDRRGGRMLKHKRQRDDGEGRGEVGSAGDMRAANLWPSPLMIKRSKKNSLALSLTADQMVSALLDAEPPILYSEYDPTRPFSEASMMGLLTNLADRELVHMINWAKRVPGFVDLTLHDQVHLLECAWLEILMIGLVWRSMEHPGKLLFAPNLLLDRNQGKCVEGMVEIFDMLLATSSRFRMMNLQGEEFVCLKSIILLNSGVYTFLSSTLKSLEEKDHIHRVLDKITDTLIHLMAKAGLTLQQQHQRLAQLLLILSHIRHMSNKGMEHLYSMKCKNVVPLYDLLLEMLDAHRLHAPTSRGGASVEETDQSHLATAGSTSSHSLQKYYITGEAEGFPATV
Sequence of Androgen receptor (Homo sapiens) (P10275 whole entry, looked up): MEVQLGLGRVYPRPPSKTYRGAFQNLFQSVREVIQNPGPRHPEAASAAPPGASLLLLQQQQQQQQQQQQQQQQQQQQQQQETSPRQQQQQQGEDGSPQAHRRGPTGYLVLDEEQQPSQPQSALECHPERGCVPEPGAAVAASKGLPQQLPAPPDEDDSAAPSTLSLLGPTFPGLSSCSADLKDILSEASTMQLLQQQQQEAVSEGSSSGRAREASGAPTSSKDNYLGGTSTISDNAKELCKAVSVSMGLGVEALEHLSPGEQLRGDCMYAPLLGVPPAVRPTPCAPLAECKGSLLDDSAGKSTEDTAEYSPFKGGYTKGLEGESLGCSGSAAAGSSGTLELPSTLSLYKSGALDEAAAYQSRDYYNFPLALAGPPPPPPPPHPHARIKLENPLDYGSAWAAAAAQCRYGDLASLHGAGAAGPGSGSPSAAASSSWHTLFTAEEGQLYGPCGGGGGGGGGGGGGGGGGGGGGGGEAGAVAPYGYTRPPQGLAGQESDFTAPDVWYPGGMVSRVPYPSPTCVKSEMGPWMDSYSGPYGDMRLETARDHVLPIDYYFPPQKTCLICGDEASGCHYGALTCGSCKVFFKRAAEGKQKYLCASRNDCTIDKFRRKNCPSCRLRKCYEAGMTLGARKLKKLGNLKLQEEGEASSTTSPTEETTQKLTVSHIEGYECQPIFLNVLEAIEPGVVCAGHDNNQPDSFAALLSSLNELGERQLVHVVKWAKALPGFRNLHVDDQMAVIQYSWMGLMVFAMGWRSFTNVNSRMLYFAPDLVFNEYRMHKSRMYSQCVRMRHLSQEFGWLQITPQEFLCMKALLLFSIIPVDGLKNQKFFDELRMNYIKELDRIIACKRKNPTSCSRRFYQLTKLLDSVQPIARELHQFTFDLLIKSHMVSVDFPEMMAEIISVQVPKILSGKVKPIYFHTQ
Sequence of Thyrotropin receptor (Homo sapiens) (P16473 whole entry, looked up): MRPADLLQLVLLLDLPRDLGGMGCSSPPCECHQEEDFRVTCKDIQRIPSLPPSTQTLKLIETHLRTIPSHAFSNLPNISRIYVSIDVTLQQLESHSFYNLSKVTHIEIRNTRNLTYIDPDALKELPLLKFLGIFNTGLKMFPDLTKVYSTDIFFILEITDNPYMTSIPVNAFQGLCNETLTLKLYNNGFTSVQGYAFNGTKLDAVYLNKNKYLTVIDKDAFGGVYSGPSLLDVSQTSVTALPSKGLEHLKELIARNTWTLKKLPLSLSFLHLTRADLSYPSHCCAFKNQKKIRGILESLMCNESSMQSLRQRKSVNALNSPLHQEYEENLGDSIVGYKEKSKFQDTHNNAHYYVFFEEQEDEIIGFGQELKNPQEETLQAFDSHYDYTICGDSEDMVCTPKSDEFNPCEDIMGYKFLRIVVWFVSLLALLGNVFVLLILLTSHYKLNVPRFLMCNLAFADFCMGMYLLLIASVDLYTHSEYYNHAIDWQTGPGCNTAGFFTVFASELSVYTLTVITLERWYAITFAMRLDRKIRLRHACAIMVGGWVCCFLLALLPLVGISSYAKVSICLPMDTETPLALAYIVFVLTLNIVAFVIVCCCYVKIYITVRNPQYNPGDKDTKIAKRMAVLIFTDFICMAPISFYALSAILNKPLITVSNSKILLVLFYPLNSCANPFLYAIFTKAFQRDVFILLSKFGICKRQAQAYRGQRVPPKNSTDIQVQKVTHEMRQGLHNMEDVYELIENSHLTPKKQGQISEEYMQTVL
Sequence of Estrogen receptor beta (Homo sapiens) (Q92731 whole entry, looked up): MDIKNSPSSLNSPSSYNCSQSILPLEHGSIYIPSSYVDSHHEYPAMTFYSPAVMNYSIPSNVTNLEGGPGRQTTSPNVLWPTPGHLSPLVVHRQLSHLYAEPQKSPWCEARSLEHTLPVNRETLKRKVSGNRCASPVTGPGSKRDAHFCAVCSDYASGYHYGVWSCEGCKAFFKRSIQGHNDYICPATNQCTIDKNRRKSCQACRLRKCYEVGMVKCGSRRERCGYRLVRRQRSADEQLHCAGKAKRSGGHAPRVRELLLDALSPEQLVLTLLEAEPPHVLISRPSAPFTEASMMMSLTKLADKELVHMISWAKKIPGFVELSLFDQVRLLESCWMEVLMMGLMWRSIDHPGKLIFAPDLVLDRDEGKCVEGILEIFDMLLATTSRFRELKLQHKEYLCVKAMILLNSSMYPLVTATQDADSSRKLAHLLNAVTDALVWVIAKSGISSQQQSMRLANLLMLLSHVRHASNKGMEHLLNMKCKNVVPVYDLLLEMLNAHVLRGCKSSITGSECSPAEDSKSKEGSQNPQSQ

As to `CC#Cc1cc(C)nc(Nc2ccccc2)n1`, the Potency result in test [1], in test [2], in test [3] and in test [4] was “inactive” throughout. Moreover, the outcome in test [5] and in test [6] was inactive.
`COC(=O)c1ccc(CBr)cc1`: the Potency result in test [1], in test [2], in [8], in [9] and in test [3] was “inactive” each time. For the same compound, the call in test [7], in test [5] and in [6] was inactive. Also, the Potency in test [4] is 12.3 µM (active).
As for `CCCC[N+](=O)[O-]`, the Potency entry in test [10], in test [2], in test [8] and in [4] was “inactive” in each case. In addition, the result in test [5] and in test [6] was inactive.
For `C=CCC1(C(C)CC)C(=O)NC(=O)NC1=O` (stereo unspecified), the Potency result in test [10], in [2], in [8] and in [4] was “inactive” each time. The result in test [5] and in [6] was inactive.
For the compound `C=CCN1CC[C@]23CCCC[C@H]2[C@H]1Cc1ccc(O)cc13`, the Potency result in test [10], in [2] and in [8] was “inactive” each time. In addition, the call in [5] and in test [6] was inactive.
In the case of `NNC(N)=O`, the Potency result in [1], in test [2], in test [8] and in test [4] was “inactive” each time. Moreover, the result in [7] was inactive.
For `ClCC1CO1` (stereo unspecified), the Potency entry in [10], in test [2], in [8] and in test [4] was “inactive” each time. For the same compound, the outcome in test [5] and in test [6] was inactive.
In the case of `[O-][Br+2]([O-])O`, the Potency entry in test [8], in [9] and in [4] was “inactive” in each case. The compound was called inactive in [5] and in test [6].
Take `COC(=O)c1ccccc1CS(=O)(=O)NC(=O)Nc1nc(OC)cc(OC)n1`: the Potency entry in test [1], in [2], in test [8], in test [3] and in test [4] was “inactive” each time. The call in [7], in test [5] and in [6] was inactive.
For the compound `CCOc1cc(OP(=S)(OC)OC)nc(CC)n1`, the Potency entry in [1], in [2], in test [3] and in [4] was “inactive” in each case. The call in test [7] and in test [5] was inactive.
On to `CCSC(=O)Cl`, for which the Potency entry in [1], in test [2], in test [9], in test [3] and in test [4] was “inactive” each time. Besides, the compound was classed as inactive in test [7] and in test [6].
With `NNCc1ccccc1`, the Potency entry in [10], in [2] and in test [3] was “inactive” each time. Besides, the compound was called inactive in [5].
On to `CCNc1nc(NCC)nc(SC)n1`, for which the Potency entry in [1], in test [2], in test [8], in [3] and in test [4] was “inactive” throughout. For the same compound, the result in [7], in test [5] and in test [6] was inactive.
On to `CC(C)(N)Cc1ccc(Cl)cc1`, for which the Potency entry in test [10], in [2], in test [8] and in test [4] was “inactive” each time. For the same compound, the outcome in test [5] and in [6] was inactive.
In the case of `CC[C@H](O)C(C[C@H](C)N(C)C)(c1ccccc1)c1ccccc1`, the Potency result in test [1], in [2] and in test [4] was “inactive” in each case. Besides, the result in test [7] and in test [6] was inactive.
With `Cc1ccc(-c2nc3ccc(C)cn3c2CC(=O)N(C)C)cc1`, the Potency result in test [10], in test [2] and in test [4] was “inactive” in each case. Moreover, the compound was called inactive in test [5] and in test [6].
For `c1ccc2c(c1)CCNC2`, the Potency entry in test [1], in test [2], in test [8] and in test [3] was “inactive” each time. The result in [7] and in [6] was inactive.
As to `CNC(=O)Oc1cc(C)c(N(C)C)c(C)c1`, the result in [7], in [5] and in test [6] was inactive. Besides, the Potency result in [2], in test [8] and in test [3] was “inactive” in each case.
Consider `CC1N=C(N)OC1c1ccccc1` (stereo unspecified), for which the Potency result in test [1], in [2], in test [3] and in test [4] was “inactive” throughout. For the same compound, the outcome in test [5] and in test [6] was inactive.
Regarding `ClCCN1CCCC1`, the Potency result in test [1], in [2], in [8], in test [3] and in test [4] was “inactive” in each case. For the same compound, the compound was called inactive in [7] and in test [6].
In the case of `CNC(=O)NC(O)C(Cl)(Cl)Cl` (stereo unspecified), the Potency entry in test [1], in test [2], in test [8], in test [9], in test [3] and in test [4] was “inactive” each time. Besides, the result in test [7], in [5] and in test [6] was inactive.
For the compound `Cn1c(N)nc2c3cccnc3ccc21`, the Potency entry in test [1], in test [2], in test [8], in test [3] and in [4] was “inactive” each time. Besides, the result in test [7] was inactive.
As for `Oc1ccc(Cc2ccc(O)cc2)cc1`, the Potency in test [1] was 5.49 µM (active); in [4], 30.9 µM (active). Besides, the Potency entry in [2], in test [8] and in test [3] was “inactive” each time. Besides, the outcome in test [5] was inactive.
Consider `Cl/C=C/CCl`, for which the Potency result in test [1], in test [2], in test [8] and in test [3] was “inactive” in each case. The compound was classed as inactive in [7], in test [5] and in [6].
As to `CON(C)C(=O)Nc1ccc(Br)c(Cl)c1`, the compound was called inactive in test [7] and in [5]. Moreover, the Potency entry in test [2] and in test [3] was “inactive” each time.
In the case of `CCC1(c2cccc(O)c2)CCCCN(C)C1` (stereo unspecified), the Potency entry in test [2], in test [8] and in test [3] was “inactive” each time.
Regarding `C[C@]12C=CC(=O)C=C1CC[C@@H]1[C@@H]2CC[C@@]2(C)[C@H]1CC[C@]2(C)O`, the Potency entry in test [2] and in test [3] was “inactive” each time. Moreover, the Potency in test [4] is 2.98 µM (active). For the same compound, the compound was called inactive in test [5].
